Data from ChEMBL document CHEMBL1961873, “Compounds: GSK PKIS; Assays: Nanosyn kinase panel” (2012).

Experiments:
[1] = target: T1, Aurora kinase A (Homo sapiens) (UniProt O14965); conditions: at 1 µM;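 note: values are mean percent inhibition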
T1 sequence (whole entry): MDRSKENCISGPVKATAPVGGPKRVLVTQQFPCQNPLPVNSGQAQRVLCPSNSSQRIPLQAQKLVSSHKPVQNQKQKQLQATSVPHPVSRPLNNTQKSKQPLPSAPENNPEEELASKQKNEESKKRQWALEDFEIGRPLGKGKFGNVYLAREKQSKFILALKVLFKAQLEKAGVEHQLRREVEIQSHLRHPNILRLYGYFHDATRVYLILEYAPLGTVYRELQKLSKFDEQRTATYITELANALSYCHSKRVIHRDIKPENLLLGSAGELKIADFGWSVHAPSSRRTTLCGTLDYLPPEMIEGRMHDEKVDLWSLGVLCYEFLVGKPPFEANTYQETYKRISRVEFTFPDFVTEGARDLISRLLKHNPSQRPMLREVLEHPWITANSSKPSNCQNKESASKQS

[2] = target: Aurora kinase B (Homo sapiens) (UniProt Q96GD4); conditions: at 0.1 µM
[3] = target: Aurora kinase B (Homo sapiens) (UniProt Q96GD4); conditions: at 1 µM
[4] = target: T2, Aurora kinase C (Homo sapiens) (UniProt Q9UQB9); conditions: at 0.1 µM
T2 sequence (whole entry): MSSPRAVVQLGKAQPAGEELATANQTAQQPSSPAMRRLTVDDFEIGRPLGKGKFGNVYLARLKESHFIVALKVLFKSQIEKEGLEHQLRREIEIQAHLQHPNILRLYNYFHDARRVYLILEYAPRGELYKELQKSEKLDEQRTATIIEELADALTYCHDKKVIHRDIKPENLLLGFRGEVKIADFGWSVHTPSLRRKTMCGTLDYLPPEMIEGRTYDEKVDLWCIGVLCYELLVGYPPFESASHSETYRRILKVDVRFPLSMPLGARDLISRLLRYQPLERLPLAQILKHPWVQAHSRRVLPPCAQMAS

[5] = target: T2, Aurora kinase C (Homo sapiens); conditions: at 1 µM
[6] = target: Serine/threonine-protein kinase 10 (Homo sapiens) (UniProt O94804); conditions: at 0.1 µM
[7] = target: Serine/threonine-protein kinase 10 (Homo sapiens) (UniProt O94804); conditions: at 1 µM
[8] = target: T3, Mitogen-activated protein kinase kinase kinase kinase 2 (Homo sapiens) (UniProt Q12851); conditions: at 0.1 µM
T3 sequence (whole entry): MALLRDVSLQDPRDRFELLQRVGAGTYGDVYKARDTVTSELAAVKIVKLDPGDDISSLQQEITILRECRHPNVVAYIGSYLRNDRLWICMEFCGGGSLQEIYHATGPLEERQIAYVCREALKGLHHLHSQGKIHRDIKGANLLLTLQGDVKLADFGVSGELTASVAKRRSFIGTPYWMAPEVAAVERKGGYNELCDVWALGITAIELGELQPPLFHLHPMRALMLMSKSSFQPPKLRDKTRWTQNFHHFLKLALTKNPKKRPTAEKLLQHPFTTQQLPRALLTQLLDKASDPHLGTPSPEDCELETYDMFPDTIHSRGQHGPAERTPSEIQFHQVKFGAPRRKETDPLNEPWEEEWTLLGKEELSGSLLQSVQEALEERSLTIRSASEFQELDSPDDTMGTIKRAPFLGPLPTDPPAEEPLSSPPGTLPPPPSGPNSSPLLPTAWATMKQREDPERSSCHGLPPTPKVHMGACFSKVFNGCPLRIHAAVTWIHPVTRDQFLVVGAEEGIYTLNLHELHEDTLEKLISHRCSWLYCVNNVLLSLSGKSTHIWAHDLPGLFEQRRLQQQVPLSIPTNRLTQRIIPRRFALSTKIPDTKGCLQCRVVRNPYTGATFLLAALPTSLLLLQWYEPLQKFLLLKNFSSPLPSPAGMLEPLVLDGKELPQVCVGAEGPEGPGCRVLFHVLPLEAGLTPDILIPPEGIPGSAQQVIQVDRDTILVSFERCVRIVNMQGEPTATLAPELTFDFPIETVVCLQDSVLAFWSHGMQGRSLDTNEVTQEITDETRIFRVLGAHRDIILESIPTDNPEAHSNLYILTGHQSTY

[9] = target: T3, Mitogen-activated protein kinase kinase kinase kinase 2 (Homo sapiens); conditions: at 1 µM
[10] = target: Mitogen-activated protein kinase kinase kinase kinase 4 (Homo sapiens) (UniProt O95819); conditions: at 0.1 µM
[11] = target: Mitogen-activated protein kinase kinase kinase kinase 4 (Homo sapiens) (UniProt O95819); conditions: at 1 µM
[12] = target: Dual specificity mitogen-activated protein kinase kinase 1 (Homo sapiens) (UniProt Q02750); conditions: at 0.1 µM
[13] = target: Dual specificity mitogen-activated protein kinase kinase 1 (Homo sapiens) (UniProt Q02750); conditions: at 1 µM
[14] = target: Misshapen-like kinase 1 (Homo sapiens) (UniProt Q8N4C8); conditions: at 0.1 µM
[15] = target: Misshapen-like kinase 1 (Homo sapiens) (UniProt Q8N4C8); conditions: at 1 µM
[16] = target: T4, Serine/threonine-protein kinase 4 (Homo sapiens) (UniProt Q13043); conditions: at 0.1 µM
T4 sequence (whole entry): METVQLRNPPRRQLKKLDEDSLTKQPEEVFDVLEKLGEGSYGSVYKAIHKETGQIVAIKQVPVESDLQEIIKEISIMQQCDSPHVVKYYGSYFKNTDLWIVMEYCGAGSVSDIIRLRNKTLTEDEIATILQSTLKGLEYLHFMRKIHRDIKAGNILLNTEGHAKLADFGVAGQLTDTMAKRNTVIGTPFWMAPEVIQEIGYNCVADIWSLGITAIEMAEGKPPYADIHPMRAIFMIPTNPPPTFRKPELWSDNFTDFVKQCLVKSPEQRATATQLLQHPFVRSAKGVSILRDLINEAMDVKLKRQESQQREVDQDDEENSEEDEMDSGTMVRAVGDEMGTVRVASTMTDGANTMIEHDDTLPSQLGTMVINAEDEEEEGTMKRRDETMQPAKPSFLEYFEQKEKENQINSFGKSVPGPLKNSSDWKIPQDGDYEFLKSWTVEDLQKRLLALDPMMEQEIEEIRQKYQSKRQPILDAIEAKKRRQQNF

[17] = target: T4, Serine/threonine-protein kinase 4 (Homo sapiens); conditions: at 1 µM
[18] = target: T5, Serine/threonine-protein kinase 3 (Homo sapiens) (UniProt Q13188); conditions: at 0.1 µM
T5 sequence (whole entry): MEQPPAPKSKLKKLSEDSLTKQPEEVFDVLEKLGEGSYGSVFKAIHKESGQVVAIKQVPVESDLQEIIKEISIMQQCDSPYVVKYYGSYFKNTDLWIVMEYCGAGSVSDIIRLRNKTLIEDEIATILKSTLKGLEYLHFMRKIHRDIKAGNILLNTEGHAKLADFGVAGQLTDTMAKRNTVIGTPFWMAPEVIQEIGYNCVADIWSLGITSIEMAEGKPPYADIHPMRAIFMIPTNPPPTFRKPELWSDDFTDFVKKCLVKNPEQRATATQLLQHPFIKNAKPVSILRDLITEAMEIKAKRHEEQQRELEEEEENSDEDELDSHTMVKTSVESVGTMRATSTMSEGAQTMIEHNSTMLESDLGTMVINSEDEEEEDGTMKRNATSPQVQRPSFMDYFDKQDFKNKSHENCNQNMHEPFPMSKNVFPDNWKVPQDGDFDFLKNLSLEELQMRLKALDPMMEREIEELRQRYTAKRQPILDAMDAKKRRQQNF

[19] = target: T5, Serine/threonine-protein kinase 3 (Homo sapiens); conditions: at 1 µM
[20] = target: Serine/threonine-protein kinase 26 (Homo sapiens) (UniProt Q9P289); conditions: at 0.1 µM
Chain of Serine/threonine-protein kinase 26 (Homo sapiens) (Q9P289 2-416 limits assumed): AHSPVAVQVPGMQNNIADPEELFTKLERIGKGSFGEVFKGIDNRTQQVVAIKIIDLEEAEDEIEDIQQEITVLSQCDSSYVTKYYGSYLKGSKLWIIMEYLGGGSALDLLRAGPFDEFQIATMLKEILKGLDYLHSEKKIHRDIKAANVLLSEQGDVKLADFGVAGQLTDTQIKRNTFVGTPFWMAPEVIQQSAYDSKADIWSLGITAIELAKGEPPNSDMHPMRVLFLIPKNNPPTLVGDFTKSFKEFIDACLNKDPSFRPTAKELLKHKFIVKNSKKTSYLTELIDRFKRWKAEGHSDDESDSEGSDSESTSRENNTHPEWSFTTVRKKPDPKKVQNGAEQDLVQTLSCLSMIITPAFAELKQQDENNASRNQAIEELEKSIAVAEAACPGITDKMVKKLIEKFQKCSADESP

Chain of Mitogen-activated protein kinase kinase kinase kinase 4 (Homo sapiens) (O95819 2-1239 limits assumed): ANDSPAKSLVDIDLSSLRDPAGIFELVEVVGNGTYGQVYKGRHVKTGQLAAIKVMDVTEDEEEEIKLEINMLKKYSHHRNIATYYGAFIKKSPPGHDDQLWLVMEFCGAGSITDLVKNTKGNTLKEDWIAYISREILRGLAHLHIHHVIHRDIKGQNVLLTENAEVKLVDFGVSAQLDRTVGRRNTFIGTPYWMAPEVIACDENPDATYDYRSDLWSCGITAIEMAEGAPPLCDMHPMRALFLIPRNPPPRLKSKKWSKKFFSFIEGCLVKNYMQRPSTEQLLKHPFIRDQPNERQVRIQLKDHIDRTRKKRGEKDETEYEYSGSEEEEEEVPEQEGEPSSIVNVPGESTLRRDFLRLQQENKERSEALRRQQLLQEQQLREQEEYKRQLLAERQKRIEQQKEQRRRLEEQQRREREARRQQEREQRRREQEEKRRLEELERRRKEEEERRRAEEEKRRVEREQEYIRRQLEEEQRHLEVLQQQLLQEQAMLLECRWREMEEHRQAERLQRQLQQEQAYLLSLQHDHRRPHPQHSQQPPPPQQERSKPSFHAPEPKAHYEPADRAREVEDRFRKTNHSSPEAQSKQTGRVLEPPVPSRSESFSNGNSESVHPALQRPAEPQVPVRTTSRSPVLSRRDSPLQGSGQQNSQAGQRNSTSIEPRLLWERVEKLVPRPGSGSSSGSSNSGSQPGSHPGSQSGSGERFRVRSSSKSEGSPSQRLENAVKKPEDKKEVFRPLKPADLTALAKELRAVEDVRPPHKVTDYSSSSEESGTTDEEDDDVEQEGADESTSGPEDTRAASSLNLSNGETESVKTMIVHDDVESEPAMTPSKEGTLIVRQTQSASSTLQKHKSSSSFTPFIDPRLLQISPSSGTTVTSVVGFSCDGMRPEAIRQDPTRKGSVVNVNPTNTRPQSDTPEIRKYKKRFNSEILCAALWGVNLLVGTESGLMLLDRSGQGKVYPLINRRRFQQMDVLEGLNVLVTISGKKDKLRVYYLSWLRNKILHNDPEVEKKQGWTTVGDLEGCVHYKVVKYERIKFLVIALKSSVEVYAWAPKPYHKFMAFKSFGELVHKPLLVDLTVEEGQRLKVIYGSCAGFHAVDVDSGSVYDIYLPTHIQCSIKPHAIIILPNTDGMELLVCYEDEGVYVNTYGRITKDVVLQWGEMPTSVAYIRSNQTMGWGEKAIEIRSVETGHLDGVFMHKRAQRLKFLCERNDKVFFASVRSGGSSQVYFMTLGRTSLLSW
Chain of Aurora kinase B (Homo sapiens) (Q96GD4 whole entry): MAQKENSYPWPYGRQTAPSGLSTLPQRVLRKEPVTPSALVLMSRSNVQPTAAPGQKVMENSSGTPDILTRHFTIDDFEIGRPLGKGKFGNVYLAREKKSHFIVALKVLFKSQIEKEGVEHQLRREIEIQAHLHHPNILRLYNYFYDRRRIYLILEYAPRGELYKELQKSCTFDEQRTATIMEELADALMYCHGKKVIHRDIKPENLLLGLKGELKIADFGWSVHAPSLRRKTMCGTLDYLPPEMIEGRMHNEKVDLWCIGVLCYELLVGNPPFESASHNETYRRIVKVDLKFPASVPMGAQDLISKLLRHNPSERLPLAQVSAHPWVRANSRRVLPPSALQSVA
Chain of Dual specificity mitogen-activated protein kinase kinase 1 (Homo sapiens) (Q02750 whole entry): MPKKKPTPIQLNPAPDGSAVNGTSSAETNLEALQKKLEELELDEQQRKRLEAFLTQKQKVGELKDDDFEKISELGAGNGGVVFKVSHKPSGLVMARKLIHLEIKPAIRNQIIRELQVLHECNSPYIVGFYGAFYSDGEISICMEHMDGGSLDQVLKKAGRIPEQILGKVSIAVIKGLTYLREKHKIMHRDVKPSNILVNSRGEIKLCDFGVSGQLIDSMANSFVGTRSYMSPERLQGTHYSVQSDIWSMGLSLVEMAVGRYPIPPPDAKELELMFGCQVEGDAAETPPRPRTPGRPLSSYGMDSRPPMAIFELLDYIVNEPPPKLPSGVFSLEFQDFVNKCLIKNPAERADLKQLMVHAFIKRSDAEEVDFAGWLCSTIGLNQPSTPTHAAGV
Chain of Serine/threonine-protein kinase 10 (Homo sapiens) (O94804 whole entry, looked up): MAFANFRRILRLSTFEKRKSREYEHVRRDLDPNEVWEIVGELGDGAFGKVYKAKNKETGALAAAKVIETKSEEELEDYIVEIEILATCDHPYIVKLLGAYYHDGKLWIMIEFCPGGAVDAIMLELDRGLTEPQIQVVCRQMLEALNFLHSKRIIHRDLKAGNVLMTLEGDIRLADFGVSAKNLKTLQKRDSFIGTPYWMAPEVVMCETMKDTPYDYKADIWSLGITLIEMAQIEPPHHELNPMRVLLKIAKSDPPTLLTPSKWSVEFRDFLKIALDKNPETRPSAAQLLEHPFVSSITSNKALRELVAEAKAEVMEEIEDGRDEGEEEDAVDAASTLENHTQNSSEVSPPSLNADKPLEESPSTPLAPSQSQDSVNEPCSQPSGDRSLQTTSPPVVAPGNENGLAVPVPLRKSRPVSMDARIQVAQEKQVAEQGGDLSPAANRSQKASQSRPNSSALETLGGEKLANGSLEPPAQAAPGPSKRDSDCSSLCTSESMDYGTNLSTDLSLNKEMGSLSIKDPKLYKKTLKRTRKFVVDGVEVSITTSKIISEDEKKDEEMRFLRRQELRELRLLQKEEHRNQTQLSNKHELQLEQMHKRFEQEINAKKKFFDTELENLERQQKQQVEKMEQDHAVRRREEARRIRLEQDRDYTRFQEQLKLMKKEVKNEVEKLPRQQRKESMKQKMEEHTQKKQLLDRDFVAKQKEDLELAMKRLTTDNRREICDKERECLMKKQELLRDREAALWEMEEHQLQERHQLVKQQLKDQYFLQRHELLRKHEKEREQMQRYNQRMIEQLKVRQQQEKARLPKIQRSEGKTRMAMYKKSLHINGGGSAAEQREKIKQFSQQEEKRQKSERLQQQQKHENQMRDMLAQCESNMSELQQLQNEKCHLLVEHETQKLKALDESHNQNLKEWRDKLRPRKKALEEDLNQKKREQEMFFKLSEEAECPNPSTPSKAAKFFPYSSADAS
Chain of Misshapen-like kinase 1 (Homo sapiens) (Q8N4C8 whole entry, looked up): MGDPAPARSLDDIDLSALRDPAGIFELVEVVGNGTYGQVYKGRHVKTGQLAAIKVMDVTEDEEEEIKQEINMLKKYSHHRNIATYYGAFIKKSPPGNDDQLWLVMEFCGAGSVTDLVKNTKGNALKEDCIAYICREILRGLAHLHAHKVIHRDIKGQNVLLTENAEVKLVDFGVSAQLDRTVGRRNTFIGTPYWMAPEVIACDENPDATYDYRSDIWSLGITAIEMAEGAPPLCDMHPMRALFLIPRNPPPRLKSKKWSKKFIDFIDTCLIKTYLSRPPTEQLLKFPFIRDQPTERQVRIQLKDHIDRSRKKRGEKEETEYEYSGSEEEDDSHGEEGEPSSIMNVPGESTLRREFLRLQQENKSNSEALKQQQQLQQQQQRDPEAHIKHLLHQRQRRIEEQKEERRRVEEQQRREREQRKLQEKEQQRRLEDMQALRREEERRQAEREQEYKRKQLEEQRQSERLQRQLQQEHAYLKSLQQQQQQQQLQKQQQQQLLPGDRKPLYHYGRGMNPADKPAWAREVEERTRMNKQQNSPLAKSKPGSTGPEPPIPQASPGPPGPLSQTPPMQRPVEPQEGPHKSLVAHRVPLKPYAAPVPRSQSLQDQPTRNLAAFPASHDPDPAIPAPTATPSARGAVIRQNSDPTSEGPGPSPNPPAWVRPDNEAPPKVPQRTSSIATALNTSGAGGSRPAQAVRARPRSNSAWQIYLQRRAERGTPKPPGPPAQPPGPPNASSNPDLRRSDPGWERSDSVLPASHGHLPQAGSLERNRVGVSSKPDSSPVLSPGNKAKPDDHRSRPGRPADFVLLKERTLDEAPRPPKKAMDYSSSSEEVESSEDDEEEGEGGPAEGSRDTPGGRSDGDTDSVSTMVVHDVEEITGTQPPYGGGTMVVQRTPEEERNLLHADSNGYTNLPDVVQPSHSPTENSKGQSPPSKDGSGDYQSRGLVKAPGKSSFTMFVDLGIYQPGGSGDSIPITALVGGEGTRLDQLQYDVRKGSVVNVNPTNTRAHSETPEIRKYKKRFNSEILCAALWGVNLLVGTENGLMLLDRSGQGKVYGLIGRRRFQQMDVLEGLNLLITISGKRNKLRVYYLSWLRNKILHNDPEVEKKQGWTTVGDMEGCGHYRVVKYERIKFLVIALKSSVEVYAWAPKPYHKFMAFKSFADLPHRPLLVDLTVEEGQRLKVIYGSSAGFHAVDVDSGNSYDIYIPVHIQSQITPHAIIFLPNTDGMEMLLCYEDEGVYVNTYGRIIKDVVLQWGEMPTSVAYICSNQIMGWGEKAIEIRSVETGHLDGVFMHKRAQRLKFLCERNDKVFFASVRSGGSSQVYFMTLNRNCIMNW

Compound | inhibition [1] [%] | inhibition [2] [%] | inhibition [3] [%] | inhibition [4] [%] | inhibition [5] [%] | inhibition [6] [%] | inhibition [7] [%] | inhibition [8] [%] | inhibition [9] [%] | inhibition [10] [%] | inhibition [11] [%] | inhibition [12] [%] | inhibition [13] [%] | inhibition [14] [%] | inhibition [15] [%] | inhibition [16] [%] | inhibition [17] [%] | inhibition [18] [%] | inhibition [19] [%] | inhibition [20] [%]
Cc1ccc(O)cc1Nc1ccnc2cc(-c3ccccn3)ccc12 | 17.7 | 9.57 | 43.9 | 6.76 | 60.6 | 11.1 | 47.6 | 3.74 | 26.4 | 26.7 | 75.5 | 6.05 | 4.87 | 21.3 | 65.2 | 7.99 | 8.81 | 8.56 | 6.61 | -2.79
COc1ccc(-c2oc3ncnc(N)c3c2-c2ccc(NC(=O)Nc3cc(C(F)(F)F)ccc3F)cc2)cc1 | 49.5 | 8.53 | 46.2 | 3.56 | 76.2 | 49.5 | 91.3 | 8.42 | 47.2 | 5.29 | 10.1 | 6.74 | 7.26 | 6.56 | 6.71 | 12.5 | 19.3 | 12.7 | 18.3 | 0.51
Cc1ccc2c(-c3ccnc(Nc4ccccc4)n3)c(-c3ccc(F)cc3)nn2n1 | 16.4 | -4.16 | 12.9 | 2.67 | 25.2 | 7.71 | 22.8 | 0.67 | 3.98 | 12.3 | 62.1 | 4.55 | 10.8 | 9.04 | 50.7 | 6.19 | 5.86 | 8.21 | 5.67 | -1.05
COc1ccc(-c2cc3c(N)ncnc3o2)cc1 | 1.33 | -0.85 | 11.7 | 1.13 | 16.7 | -1.35 | 0.33 | 2.31 | 4.72 | 2 | 9.41 | -0.07 | 1.35 | 1.42 | 6.5 | -2 | -0.96 | -3.02 | -0.72 | 1.44
CCN1CCC(CC(=O)Nc2n[nH]c3nnc(-c4cccc(F)c4F)cc23)CC1 | 2.34 | 0.22 | 4.4 | 1.43 | 4.58 | 3.88 | 4.08 | 0.29 | 5.3 | 2.42 | 3.87 | 2.23 | 2.45 | 3.67 | 4.07 | 2.83 | 6.13 | 3.62 | 5.19 | 0.66
CCOc1ccc2c(-c3ccnc(Nc4cccc(C(F)(F)F)c4)n3)cnn2n1 | 7.68 | 6.17 | 9.87 | 2.6 | 12.5 | 4.81 | 12.9 | 0.42 | 6.12 | 0.65 | 4.83 | 2.29 | 0.44 | 3.9 | 7.19 | 3.72 | 3.98 | 5.61 | 6.48 | 0.02
N#Cc1c(NC(=O)c2ccc(F)cc2)sc2c1CCCC2 | 0.18 | 2.3 | 1.27 | 0.83 | -4.93 | 3.11 | 6.81 | 0.12 | 1.05 | 1.93 | 5.3 | 1.23 | 1.68 | 2.23 | 4.89 | -0.35 | 2.59 | 0.16 | 3.36 | -0.1
Clc1ccc(-c2nn3ncccc3c2-c2ccnc(Nc3ccccc3)n2)cc1 | 25.5 | 3.6 | 20.2 | 1.35 | 36.1 | 4.2 | 40.8 | 1.09 | 5.08 | 5.07 | 39.9 | 1.32 | 2.28 | 5.91 | 33 | 0.77 | 0.46 | -0.25 | -0.67 | 1.4
CC(=O)NCc1cccc(C#Cc2cncnc2Nc2ccc(OCc3cccc(F)c3)c(Cl)c2)c1 | 5.66 | 1.99 | 6.3 | 1 | -2.37 | 0.67 | 8.18 | 0.67 | 3.21 | 2.6 | 7.74 | 1.45 | 1.08 | 2.48 | 8.64 | 1.57 | 5.79 | 0.67 | 3.55 | -0.27
CCn1c(-c2nonc2N)nc2c(C#CC(C)(C)O)ncc(OC3CCNCC3)c21 | 0.96 | 2.65 | 1.85 | 1.48 | 3.1 | 3.27 | 11.2 | 2.3 | 3.12 | 2.72 | 6.21 | 1.98 | 3.44 | 4.48 | 5.83 | 1.6 | 4.54 | 3.55 | 6.04 | 0.64
CC(C)COC(=O)c1ccc2c(c1)/C(=C/Nc1ccc(S(N)(=O)=O)cc1)C(=O)N2 | 61 | 6.97 | 48 | 4.05 | 82.9 | -1.08 | 12.6 | 2.95 | 14.3 | 14.5 | 65.3 | 3.79 | 33.7 | 10.3 | 53.8 | 46.2 | 81.5 | 34 | 77.9 | -0.24
O=S(=O)(CCNCc1ccc(-c2ccc3ncnc(Nc4ccc(OCc5cccc(F)c5)c(Cl)c4)c3c2)o1)c1ccccc1 | 6.24 | 5.41 | 11.8 | 2.93 | 10.2 | 9.92 | 17.5 | 2.04 | 5.59 | 4.02 | 10.8 | 6.48 | 5.62 | 5.49 | 5.63 | 4.83 | 7.44 | 8.36 | 9.44 | -1.43
CNC(=O)c1cc(-c2ccc(F)cc2)cc(-c2ccc(S(=O)(=O)N3CCCC3)cc2)c1N | 0.86 | 2.91 | 3.09 | -0.67 | 1.97 | 2.49 | 4.92 | 1 | 0.67 | 3.33 | 7.55 | 2.79 | 4.52 | 4.69 | 5.6 | 0.78 | 1.31 | 0.82 | 1.3 | -0.65
CCNC(=O)O[C@H]1CN[C@H](C#Cc2cc3ncnc(Nc4ccc(OCc5cccc(F)c5)c(Cl)c4)c3s2)C1 | 9.61 | 0.34 | 8.23 | 1.85 | 12 | 3.53 | 9.99 | 0.18 | 2.21 | 4.18 | 5.98 | 2.35 | 1.8 | 4.31 | 5.58 | 5.6 | 5.6 | 6.17 | 5.21 | -1.55
